# Screens deposited in PubChem by National Center for Advancing Translational Sciences (NCATS).
# TexasRed fluor = Texas Red fluorescence interference in TRb-SRC2 counter-screen; 280,000 tested, 0.29% active; Potency, µM (highest dose often 106 µM), without a hit: at the top dose fluorescence change, negative = quenching; TRb/SRC2 Texas Red total fluorescence interference; active means well fitted curve in either direction with a large enough effect; inconclusive means small, poorly fitted or top-dose-only effect
#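 Human TRb ligand-binding domain at 0.6 uM with 20 nM Texas Red SRC2 peptide in Tris buffer containing 1 uM T3 and 5% DMSO, incubated with compound 5 h at ambient temperature. Total fluorescence (555/632 nm) calculated as parallel + 2 × perpendicular.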
# Tau fibril FP = blocks human tau fibril formation measured by polarization | P10636 | K18 P301L tau heparin fibrillization, Alexa594 FP, 6 h | Potency, µM (series often up to 57.7 µM), without a hit: top-dose activity, negative = inhibition, actives largely listed as inhibitors | 280,000 tested, 0.39% active | AID 1468; further: nearly all actives have a fitted effect of over 55% in size
# Target sequence (P10636 561-689 P618L limits assumed): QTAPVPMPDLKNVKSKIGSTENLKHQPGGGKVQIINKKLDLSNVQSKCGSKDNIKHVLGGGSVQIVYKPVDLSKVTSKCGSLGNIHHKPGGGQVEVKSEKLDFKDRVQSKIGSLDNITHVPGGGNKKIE
#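 Recombinant K18 P301L […], labeled with Alexa 594 at 0.24 uM over 15 uM unlabeled; heparin inducer 20 uM final; 37 C, 6 hr; FP endpoint.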
# Tau fluor counter = counter-screen for tau fibril formation inhibitors. Potency, µM (titrated, usually from 57.7 µM), for the others: top-dose activity change, negative = decrease. tau K18 P301L Alexa594 fluorescence, heparin fibrillization. AID 1463. 280,000 tested, 0.93% active; further: nearly all actives have a fitted effect of over 55% in size
#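 Human tau K18 P301L (15 uM unlabeled, 0.24 uM Alexa 594-labeled) in 100 mM sodium acetate pH 7 with 20 uM heparin, 6 hr at 37 C. ThT 30 uM added, 1 hr ambient; Alexa 594 FP and total fluorescence read at 555/632 nm.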
# GoLoco inh red = inhibitors of human Gai1-RGS12 GoLoco interaction (red fluorophore); 230,000 tested, 0.44% active; Gai1:RGS12 GoLoco peptide FP, rhodamine, 10 min; Potency, µM (titrated, usually from 61.6 µM), without a hit: at the top dose activity, negative = inhibition, most hits filed as inhibitors; active means well fitted inhibition curve with a large enough effect, not every such curve was filed as active; inactive means no such curve, though single readings can be large or run the other way; further: nearly all actives have a fitted effect of over 30% in size
# Target sequence (P63096 whole entry, looked up): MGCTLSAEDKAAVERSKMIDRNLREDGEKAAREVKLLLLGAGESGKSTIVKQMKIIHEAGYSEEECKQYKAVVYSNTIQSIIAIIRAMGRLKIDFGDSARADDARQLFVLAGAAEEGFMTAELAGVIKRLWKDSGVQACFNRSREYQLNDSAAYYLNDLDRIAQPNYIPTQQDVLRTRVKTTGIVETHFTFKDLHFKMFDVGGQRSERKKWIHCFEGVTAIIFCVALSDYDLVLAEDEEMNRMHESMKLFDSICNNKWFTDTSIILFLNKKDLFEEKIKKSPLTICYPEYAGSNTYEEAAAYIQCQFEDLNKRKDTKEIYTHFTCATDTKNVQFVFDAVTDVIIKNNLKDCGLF
# TRb-SRC2 inh = disrupts binding of human TR beta to SRC2 | P10828 | TRbeta-SRC2 peptide binding, fluorescence polarization; receptor liganded with 1 µM T3 | Potency, µM (titrated, usually from 106 µM), for inactives: at the top dose activity change, negative = inhibition, most hits filed as inhibitors | 280,000 tested, 0.065% active | AID 1469;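 further: plate controls were bound peptide for no effect and peptide without receptor for full effect; nearly all actives have a fitted effect of over 50% in size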
#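 Read-out is fluorescence polarization (555 nm excitation, 632 nm emission) of a Texas Red SRC2 coactivator peptide; loss of signal reflects blocked binding to human TRb ligand-binding domain in the presence of 1 uM T3.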
# Tau ThT inhib = tau fibrillization inhibition (ThT binding) | 270,000 tested, 2.1% active | Potency, µM (highest dose often 57.4 µM), inactives show at the highest dose activity, negative = inhibition, hits mostly inhibitors | recombinant tau K18 P301L, heparin-induced fibrillization, ThT fluorescence; further: nearly all actives have a fitted effect of over 55% in size
#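 ThT emission at 510 nm, taken 1 hr after adding 30 uM dye, quantifies aggregates formed when 20 uM heparin acts on human tau K18 P301L for 6 hr at 37 C.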
# * hit, by the source's call; ? = inconclusive; nt = not tested or not shown; [ ] = another dose, or the depositor's remark. This is a sample that favours compounds with a hit; in the whole collection about 3.2% have one here. Unless noted, the call rests on the fitted dose curve; in most records, active means well fitted curve in the direction sought with a large enough effect; inconclusive means small, poorly fitted or top-dose-only effect, or another doubt; inactive means no such curve, though single readings can be large; an effect the other way counts as inactive or inconclusive. Unless noted, on the % scale 0 is the no-effect control and ±100 the full control effect; potency means the concentration at half of the fitted maximal effect.
SMILES,TexasRed fluor,Tau fibril FP,Tau fluor counter,GoLoco inh red,TRb-SRC2 inh,Tau ThT inhib
Cc1cc2cc(CNC(=O)Nc3cccc(Cl)c3)ccc2n1C,45µM*[fluorescent],?,?,-37%,45µM*,?
COc1cc(-c2nc(-c3ccccc3)c(-c3cccs3)[nH]2)cc(OC)c1OC,0%,?,?,3%,-5%,-21%
Cc1ccc(NC2=C(NCCO)C(=O)c3ccccc3C2=O)cc1,1%,?,?,4%,-8%,22µM*
COCCOCCOCCOC,-2%[201 µM],nt,nt,nt,8%[201 µM],nt
COC(=O)c1c(-c2cccs2)csc1NC(=O)COc1ccc(C)cc1,?,-4%,-27%,nt,-26%,?
Cc1ccc(NC(=O)C(Cc2c[nH]c3ccccc23)NC(=O)OC(C)(C)C)c(C)c1 (configuration not stated),-1%,2%,?,nt,0%,-17%
Clc1ccc(/C(Cc2nc3ccccc3[nH]2)=N\Nc2ccccc2)cc1,1%,-8%,13µM*[quencher],-30%,-9%,?
COc1ccccc1NCCC(=O)OCC(=O)NC1CC1,3.5µM*[quencher],1%,4%,-11%,?,6%
O=Nc1c(O)[nH]c2ccccc12.[Cu].[O-]/N=C1/C(=[OH+])Nc2ccccc21,nt,nt,nt,0%[14.2 µM],nt,nt
C=COCCn1c(=N)n(CCC)c2ccccc21,-7%,28µM*,?,nt,-1%,-4%
COc1ccc(C2C(=O)N(C3CCCCC3)CC(=O)N2C2CCCC2)cc1 (configuration not stated),-2%,-12%,-9%,7%,1%,-9%
Cc1ccc(O)c(N=Cc2cccs2)c1,-7%,?,?,-5%,3%,25µM*
COc1cc(O)c(C(=O)/C=C/c2ccc(O)c(OC)c2)c(OC)c1,-2%,1%,-29%,54%,-7%,1.8µM*
COc1cc(NC2=Nc3cccc4cccc2c34)cc(OC)c1OC,-1%,2%,6%,108%,9%,3%
CCOC(=O)C1(C)C=C(Nc2ccc(OC)cc2)C(=O)N1c1ccc(OC)cc1 (configuration not stated),0%,2%,-1%,-35%,-13%,4%
O=C(NCCc1ccccc1)c1nc(-c2ccc(Cl)cc2)n2c1CCCCC2,?,6%,-3%,nt,0%,-8%
COc1ccc(C(=O)OCC[N+]2(C)CCCCC2)cc1,-1%,-2%,-1%,13µM*,2%,-1%
O=C1C(=C(c2ccccc2)c2ccccc2)Nc2ccccc21,3%,-11%,?,165%,9%,16µM*
CCn1c(=O)c2sccc2n2c(CCCC(=O)N3CCN(c4ccccc4OC)CC3)nnc12,0%,-1%,-11%,nt,-6%,-6%
Cc1nn(-c2ccccc2)c(Cl)c1/C=N/NC(=O)c1ccccc1NS(=O)(=O)c1cccs1,-1%,11%,-28%,-6%,-7%,?
CN(C)[C@H]1C(=O)C(C(=O)NCN2CCCC2)=C(O)[C@]2(O)C(=O)C3=C(O)c4c(O)cccc4[C@](C)(O)[C@H]3C[C@H]12,14µM*[quencher],nt,nt,-4%[14.2 µM],?,nt
O=c1c2ccccc2sn1-c1nccs1,-2%,?,-21%,16µM*,3%,16µM*
Cc1ccccc1OC1C=CC(C#Cc2ccc(Br)cc2)OC1CO (configuration not stated),0%[11.2 µM],-2%[11.6 µM],0%[11.6 µM],nt,7%[11.2 µM],-8%[11.5 µM]
O=C(CNS(=O)(=O)c1ccccc1)OCC(=O)c1ccc([N+](=O)[O-])cc1,-1%,?,-19%,2%,-2%,25µM*
Oc1ccccc1-n1nc2ccc3nonc3c2n1,0%,-7%,-16%,-5%,4%,-7%
SMILES,TexasRed fluor,Tau fibril FP,Tau fluor counter,GoLoco inh red,TRb-SRC2 inh,Tau ThT inhib
O=C1C(=C2SCCCS2)CC/C1=C\c1ccc(F)cc1,-1%,-5%,-3%,3%,-5%,1.1µM*
COc1ccc2[nH]cc(CC(N)C(=O)O)c2c1 (configuration not stated),0%,-12%,-27%,-6%,-3%,?
O=c1ccc2[n+]([O-])c3ccc(O)cc3oc-2c1,1.6µM*[fluorescent],32%,2µM*[fluorescent],10µM*,?,13µM*
COc1ccccc1Nc1ccc([N+](=O)[O-])cc1N,-1%,13%,?,0%,-9%,14µM*
CC(=O)N1CCN(c2ccc(NC(=O)c3ccc(N4CCCC4)c([N+](=O)[O-])c3)cc2Cl)CC1,-1%,-6%,?,6%,-10%,4µM*
CSc1ccc(C(=O)C2CCCN(C(=O)c3ccc4c(c3)no[n+]4[O-])C2)cc1 (configuration not stated),1%,?,?,9%,-2%,28µM*
Cc1ccc(OCC(=O)c2cc(C)n(-c3ccccc3)c2C)c([N+](=O)[O-])n1,-1%,2%,?,13%,2%,?
COc1ccc2[nH]cc(CCNc3nc(-c4ccoc4)nc4ccccc34)c2c1,-2%,?,32µM*[quencher],5%,7%,?
CC1(OC(=O)C2CCCC2)C(=O)C=C2C=C(c3ccsc3)N(CCc3ccccn3)C=C2C1=O (configuration not stated),2%[11.2 µM],?,-19%[11.6 µM],-14%[14.2 µM],1%[11.2 µM],4µM*
NC(=Nc1ccc(N)cc1)C(N)=Nc1ccc(N)cc1,-3%,?,?,4%,6%,8.9µM*
COC(=O)c1c(-c2cccs2)csc1NC(=O)COc1ccc(C(C)(C)C)cc1,-12%,-20%,-22%,nt,-5%,?
CCN(CC)Cc1c(O)c(Cl)cc2c(C)cc(=O)oc12,-1%,3%,-7%,16µM*,6%,-8%
CCOC(=O)c1c(NC(=O)c2nc(SCC)ncc2Cl)sc2c1CCCC2,5%,-4%,-10%,nt,-10%,-5%
CCOC(=O)C1=C(Cc2ccc(Cl)cc2)C(=O)c2ccccc2C1=O,-4%,?,?,-20%,4%,14µM*
O=C(CSc1nc2ccccc2nc1Cc1ccc(Cl)cc1)Nc1ccc2c(c1)OCO2,-1%,-5%,-22%,nt,4%,-4%
Cc1[nH]c2ccccc2c1/C=N/Nc1nc(N2CCCCC2)nc(N2CCCCC2)n1,-3%,?,10µM*[quencher],3%,4%,?
O=C1NC(=S)S/C1=C\c1coc2ccc(O)cc2c1=O,-25%,-2%,-26%,40%,19%,1.1µM*
COCCCNC(=O)CSc1nc(-c2ccccc2)[nH]c1-c1ccc(C)cc1,0%,1%,?,nt,0%,-11%
